Values joined by “and” are separate entries in the source; they are usually repeats but may differ in a detail not shown here. Equal entries are not always repeated. Active and inactive are the calls of the source. Rule for the calls: active = hit-call score of the fitted dose curve at least 0.9, where 1 is the maximum; inactive = score below 0.9.

The assay can be described thus: BSK_3C_Proliferation: Cell Proliferation Assessment in the BioMAP Diversity Plus: 3C Assay (AID 2283006).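 For AC50: potency may reflect either rise or fall in cell number versus DMSO.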 The conditions noted are these: primary human endothelial cells (HUVEC). Here is the method:
BSK_3C is a cell-based, multiplexed-readout assay that uses umbilical vein endothelium, a human vascular primary cell, with measurements taken at 24 hours after chemical dosing in a 96-well plate.BSK_3C_Proliferation is an assay component measured in the BSK_3C assay. It measures 0.1% sulforhodamine related to cell proliferation using Sulforhodamine staining technology.Data from the assay component BSK_3C_Proliferation was analyzed into 1 assay endpoint. This assay endpoint, BSK_3C_Proliferation, was analyzed with bidirectional fitting relative to DMSO as the negative control and baseline of activity. Using a type of viability reporter, measures of total protein for gain or loss-of-signal activity can be used to understand the viability at the cellular-level. Furthermore, this assay endpoint can be referred to as a secondary readout, because this assay has produced multiple assay endpoints where this one serves a viability function. To generalize the intended target to other relatable targets, this assay endpoint is annotated to the cell cycle intended target family, where the subfamily is proliferation.
The levels of cell surface (or secreted, indicated by the prefix "s") biomarker endpoints were measured by ELISA. Overt cytotoxicity to cells in confluent adherent cultures (all systems other than the BT system) was assessed by measuring total protein levels using sulforhodamine B (SRB) staining in parallel cultures at the time of biomarker measurements, indicated as SRB endpoints. For proliferation assays for adherent cell types, individual cell types are cultured at sub-confluence and relative cell numbers quantified by SRB staining at time points optimized for each system (48 h: 3C and CASM3C systems; 72 h: BT and HDF3CGF systems; 96 h: SAg system). SRB was performed by staining cells with 0.1% SRB after fixation with 10% TCA and reading wells at 560 nm.Viability and proliferation of PBMC (T cells) was quantified by Alamar Blue reduction for the SAg and BT systems. For PBMC viability (referred to as PBMC Cytotoxicity within the assay endpoint names), cells were plated (75,000/well in a 96-well plate) and then chemical samples added for 1 h before addition of activators, SEB and TSST-1 (20 ng/mL final concentration each). Cells were incubated for 90 h. Then, Alamar Blue (20 uL/well) (Invitrogen, Cat DAL1100) was added for 6 h, and the plates were read with a fluorescence microplate reader at 546/580 nm (excitation/emission). For PBMC proliferation, cells were plated and activated as above but incubated for only 16 h prior to addition of Alamar Blue. Plates were read after 6 h.
As to `CC(C)(CO)CO`, the result was inactive. For `COC(=O)c1ccc(C(=O)OC)cc1`, the result was inactive. On the same count and under the same terms, for `O=S(=O)(O)C(F)(F)C(F)(F)OC(F)(F)C(F)(F)F` the value was “inactive”; for `c1ccc2c(c1)-c1ccc3ccc4cccc5cc-2c1c3c45`, “inactive”. Still for that read-out and setting: the entry for `CCOC(=O)CCCCCCCCC(=O)OCC` is “inactive”. Take `O=C(O)C(F)(F)C(F)(F)C(F)(F)C(F)(F)C(F)(F)C(F)(F)C(F)(F)C(F)F`: the outcome was inactive.

As for `c1ccc(OCCOc2ccccc2)cc1`, the result was inactive. As to `OCC(F)(OC(F)(F)C(F)(OC(F)(F)C(F)(F)C(F)(F)F)C(F)(F)F)C(F)(F)F` (stereo not given), the AC50 was 3.78 µM (active) and 2.59 µM (active).

With `CC(C)CCCC(C)(C)O`, the outcome was inactive. Same read-out and setting: for `CCn1cc(C(=O)O)c(=O)c2ccc(C)nc21` the value was “inactive”.

Consider `CC=CC(=O)C1=C(C)C=CCC1(C)C`, for which the result was inactive. Still for that read-out and setting: the entry for `COc1ccccc1NC(=O)CC(C)=O` is “inactive”. Consider `c1ccc(Sc2ccccc2)cc1`, for which the AC50 was 27.6 µM (active). On the same count and under the same terms, for `CCCCCCCC1CCCC1=O` (stereo not given) the value was 36.8 µM (active); for `C#C[C@]1(O)CC[C@H]2[C@@H]3CCc4cc(O)ccc4[C@H]3CC[C@@]21C`, 4.5 µM (active). For the molecule `CCCCN(CCO)CCO`, the outcome was inactive. The same measure, in the same setting: for `OCCN1CCOCC1` the value was “inactive”; for `CC1=CC(C)C(C=O)C(C)C1` (stereo not given) (tested in a mixture with another compound), “inactive”. For the molecule `O=S1(=O)CC(Cl)(Cl)C(Cl)(Cl)C1`, the AC50 is 0.191 µM (active). In the case of `CCCO[Si](OCCC)(OCCC)OCCC`, the outcome was inactive. `CCOC(=O)C=Cc1ccccc1`: the result was inactive.

Turning to `NC(=O)c1c(Cl)cccc1Cl`, the outcome was inactive. Consider `CCCCCCCCCCCCS`, for which the AC50 is 14.4 µM (active).

As for `O=C(c1ccc(OCCN2CCCCC2)cc1)c1c(-c2ccc(O)cc2)sc2cc(O)ccc12`, the AC50 is 12.9 µM (active). Same read-out and setting: the figure for `CC/C(=C(\c1ccccc1)c1ccc(OCCN(C)C)cc1)c1ccccc1` is 5.46 µM (active) and 6.63 µM (active). Regarding `Nc1ccc(N)c([N+](=O)[O-])c1`, the outcome was inactive. Same read-out and setting: the entry for `CC1(C)[C@H](C=C(Cl)Cl)[C@H]1C(=O)OCc1cccc(Oc2ccccc2)c1` is “inactive”; for `CCCCOCCOCCO` it is “inactive”.

On to `CCC(=O)OCC=Cc1ccccc1`, for which the result was inactive. In the case of `CC(=O)OC(C)(C)C1CC=C(C)CC1` (stereo not given), the AC50 was 28.4 µM (active). On the same count and under the same terms, the figure for `C[C@]12CC[C@@H]3c4ccc(O)cc4CC[C@H]3[C@@H]1CC[C@@H]2O` is 8.41 µM (active). As for `CC(C)(C)c1cccc(O)c1`, the outcome was inactive. Regarding `O=C(O)C(F)(F)OC(F)(F)C(F)(F)OC(F)(F)C(F)(F)C(F)(F)C(F)(F)F`, the AC50 was 54.5 µM (active) and 48.8 µM (active).

On to `CC(=O)c1ccc(C)cc1`, for which the result was inactive. On the same count and under the same terms, for `CC(=O)CCC=C(C)CCC=C(C)C` the value was “inactive”. On the same count and under the same terms, for `CC(=O)OCC=C(C)CCC=C(C)CCC=C(C)C` the value was “inactive”. On to `C=CC(=O)OCC(CO)(COC(=O)C=C)COC(=O)C=C`, for which the AC50 is 0.131 µM (active). Still for that read-out and setting: for `C=C1CC/C=C(\C)CC[C@@H]2[C@@H]1CC2(C)C` the value was 30 µM (active). For the molecule `CC(C)Cc1ccc(C(C)C(=O)O)cc1` (stereo not given), the outcome was inactive.

Regarding `C=C(C)C(N)=O`, the outcome was inactive.

One may read the AC50 as the concentration at which the activity in the assay is half-maximal.

The record behind these values is PubChem BioAssay (EPA / NIEHS).
